About 2,600 (0.79%) of roughly 330,000 compounds were called active. Shown is part of a subset that was picked to be rich in actives. Values without a mark were called inactive.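 The calls were made as follows: active = mean ATP rescue above about 67%, or every replicate alone reaching that limit (limit read from the data, passing the limit was not always enough); inconclusive = no clear call, values can overlap the other calls; inactive = mean under the limit and some replicate under it.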
experiment: suppressors of statin myotoxicity in C2C12 myotubes, primary screen, cell-based, single point, plate reader (AID 602340); conditions: C2C12 myotubes + simvastatin, ATP luminescence, 48 h; at 7.49 µM; hits give high values; scaled: DMSO 0, geranylgeraniol control 100;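 also: myotubes were challenged with 10 µM simvastatin during compound exposure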

Structure (SMILES) | rescue of ATP level
C[C@@H]1CN([C@H](C)CO)C(=O)Cc2cc(NC(=O)CCC(F)(F)F)ccc2O[C@@H]1CN(C)Cc1ccncc1 | -15.3%
CN1CCN(CCCNC(=O)c2ccc(/C=C3\Oc4ccccc4N(Cc4ccc(Cl)cc4)C3=O)cc2)CC1 | 88.6% (active)
CCS(=O)(=O)N1[C@H](CO)[C@@H](c2ccc(C#CC(C)C)cc2)[C@@H]1C#N | -1.94%
C[C@H]1CN([C@@H](C)CO)C(=O)c2cccc(NC(=O)Nc3ccc(C(F)(F)F)cc3)c2O[C@H]1CN(C)C(=O)NC1CCCCC1 | -25.5%
CCOc1ccc(-c2nc(C)sc2CC(=O)O)cc1 | 87.4% (active)
CCCN1C2CCCC1CC(NC(=O)c1cccc(OC)c1)C2 (stereo not drawn) | -3.95%
COCCN1C(=O)N[C@@H](c2ccccc2)C(C(=O)OC)=C1C | -10.8%
CC1(C)Cc2cccc(OCC(N)=O)c2O1 | 113% (active)
C[C@@H]1CN([C@@H](C)CO)C(=O)Cc2cc(NS(=O)(=O)c3cccs3)ccc2O[C@@H]1CN(C)S(=O)(=O)c1ccc(F)cc1 | -10.2%
Cc1ccc(-n2nc3ccc(NC(=O)/C=C/c4ccco4)cc3n2)cc1C | 97.3% (active)
CNC[C@H]1Oc2ncc(C#Cc3ccccc3F)cc2C(=O)N([C@H](C)CO)C[C@H]1C | -12.3%
COc1ccc(S(=O)(=O)Nc2cccc3c2O[C@@H](CN(C)C(=O)Nc2ccccc2)[C@@H](C)CN([C@H](C)CO)C3=O)cc1 | -38.3%
C/C=C/c1ccc2c(c1)O[C@H](CN(C)C(=O)C1CCCCC1)[C@@H](C)CN([C@@H](C)CO)S2(=O)=O | 2.75%
COc1ccc(CN2C3CCCC2CC(NC(=O)c2cccc(F)c2)C3)cc1 (stereo not drawn) | 9.21%
COCC(=O)Nc1ccc2c(c1)[C@@H]1C[C@H](CC(=O)NCc3ccc(-c4ccccc4)cc3)O[C@H](CO)[C@@H]1O2 | -0.998%
COC(=O)Nc1sc2nc(C)cc(C)c2c1-n1cccc1 | -7.59%
CN1[C@@H]2c3ccc(C4=CCCCC4)c(=O)n3C[C@H]1[C@H](CO)[C@H]2C(=O)NCc1ccc(F)cc1 | 12.7%
COC(=O)C1=C(C)N(C)C(C)=C(C(=O)OC)C1c1cccc(Br)c1 | 89.2% (active)
CN1c2ccccc2-c2nc3ccccc3n2C1c1ccco1 (stereo not drawn) | 96.4% (active)
N#Cc1ncc(C(F)(F)F)cc1Oc1cccnc1 | -4.63%
O=C(C1CCCN(S(=O)(=O)c2ccccc2)C1)N1CCN(c2ccc(F)cc2)CC1 (stereo not drawn) | -8.18%

Structure (SMILES) | rescue of ATP level
C/C=C/c1ccc([C@@H]2[C@@H](CO)N(C(=O)CC)[C@H]2CN(C)C(=O)C2CC2)cc1 | 7.07%
CC(OC(=O)c1ccc2noc(-c3ccccc3)c2c1)C(N)=O (stereo not drawn) | 20.5%
C[C@@H]1CN([C@H](C)CO)C(=O)c2cccc(NS(=O)(=O)c3ccc(F)cc3)c2O[C@@H]1CN(C)C(=O)Nc1ccc(F)cc1 | 3.07%
O=C(O)CC(Cn1cnnn1)c1ccccc1 (stereo not drawn) | 7.4%
Cc1cc(C)cc(NS(=O)(=O)Cc2ccccc2)c1 | 1.96%
CNC(=O)C[C@H]1CC[C@H]2[C@H](COc3ccc(NC(=O)c4cc(C)on4)cc3C(=O)N2C)O1 | 7.63%
C=CCN(C(=O)Nc1ccc2c(c1)nc(C)n2C)c1ccccc1 | -0.158%
CCCC(O)C#Cc1cnc2c(c1)C(=O)N([C@H](C)CO)C[C@H](C)[C@H](CN(C)Cc1ccc(F)cc1)O2 (stereo partly drawn) | -2.92%
COc1ccc(C2(c3ccc(OC)cc3)NC(=O)N(CC(=O)Nc3cc(C)on3)C2=O)cc1 | -1.37%
COc1ccc(OC)c2c(N)c(C#N)c(C(F)(F)C(F)(F)F)nc12 | 89.2% (active)
CCc1ccc(CNC(=O)C2CCCN(c3nc4ccccc4o3)C2)cc1 (stereo not drawn) | 28.3%
CO[C@H]1CN(C)C(=O)c2ccc(NC(=O)C3CC3)cc2OC[C@@H](C)N(C)C[C@H]1C | 2.87%
O=C(NCC[C@@H]1CC[C@H](NC(=O)Nc2cc(F)ccc2F)[C@@H](CO)O1)Nc1ccc(Cl)cc1 | 2.28%
CNC(=O)C[C@@H]1CC[C@@H]2[C@@H](COc3ccc(NC(=O)Nc4ccccc4OC)cc3C(=O)N2C)O1 | 10.7%
O=C(NCC[C@@H]1CC[C@H](NC(=O)C2CCCCC2)[C@@H](CO)O1)Nc1ccc(Cl)cc1 | -9.47%
COc1ccc(S(=O)(=O)Nc2ccc3c(c2)CC(=O)N([C@H](C)CO)C[C@H](C)[C@H](CN(C)Cc2ccc(C(F)(F)F)cc2)O3)cc1 | 12%
Cc1nn(C)c(Oc2ccc(Cl)cc2)c1C=O | 15.3%
CCCNC(=O)Nc1ccc2c(c1)C(=O)N(C)C[C@@H](OC)[C@@H](C)CN(C)[C@@H](C)CO2 | 0.886%
C/C=C/c1ccc2c(c1)O[C@@H](CN(C)CC1CCOCC1)[C@@H](C)CN([C@H](C)CO)S2(=O)=O | 1.59%
CCCOc1ccc(Cn2c(O)cc(=O)[nH]c2=O)cc1 | 2.27%
C[C@@H]1CN([C@H](C)CO)C(=O)c2cc(C#Cc3ccncc3)cnc2O[C@H]1CN(C)Cc1ccncc1 | -5.15%

Structure (SMILES) | rescue of ATP level
COc1ccc(-c2ccc3n(c2=O)C[C@@H]2[C@@H](CO)[C@H](C(=O)Nc4ccccc4)[C@H]3N2C)cc1 | -0.124%
Cc1cc(NCc2ccco2)n2c(nc3ccccc32)c1C#N | -35.7%
COc1ccc(O)c(/C=N/N=C/c2cccc([N+](=O)[O-])c2)c1 | 9.95%
C[C@H]1CN([C@@H](C)CO)S(=O)(=O)c2ccc(C#CC3CCCC3)cc2O[C@@H]1CN(C)C(=O)c1cccc(F)c1 | -41%
CC(C)NC(=O)N(C)C[C@@H]1Oc2ncc(-c3ccc(C(=O)N(C)C)cc3)cc2C(=O)N([C@H](C)CO)C[C@H]1C | -0.478%
O=S1(=O)CCN2C(=N1)SC1=C2CCN(Cc2ccccc2)C1 | 121% (active)
COc1ccccc1CNC(=O)C1CCN(c2nc3ccccc3o2)CC1 | 15.8%
O=C(C[C@@H]1C[C@H]2c3cc(NC(=O)Nc4ccccc4)ccc3O[C@H]2[C@@H](CO)O1)NCc1cccnc1 | 4.89%
COCC(=O)Nc1ccc2c(c1)OC[C@@H](C)N(C(=O)CC1CC1)C[C@@H](C)[C@@H](OC)CN(C)C2=O | 15.1%
COc1cc(/C=N/NC(=O)CNC(=O)c2ccncc2)ccc1OC(C)=O | -8.66%
COc1ccc2ccccc2c1CNCc1ccccn1 | 88.1% (active)
CO[C@@H]1CN(C)C(=O)c2ccc(NS(=O)(=O)c3cccc(F)c3)cc2OC[C@H](C)N(C(=O)Cc2cccnc2)C[C@@H]1C | 19.8%
CO[C@@H]1CN(C)C(=O)c2ccc(NC(=O)C3CC3)cc2OC[C@@H](C)N(Cc2ccncc2)C[C@@H]1C | 6.35%
Clc1ccccc1SCc1nc2ccccc2[nH]1 | 91.4% (active)
CC(C)Cn1c(SCC(=O)Nc2ccc(Cl)cc2F)nc(O)cc1=O | 95.3% (active)
CNC(=O)C[C@H]1CC[C@@H]2[C@H](COc3ccc(NC(=O)C(C)C)cc3C(=O)N2C)O1 | 5.79%
O=C(c1c(F)cccc1Cl)N1CCN(c2ccccn2)CC1 | -10.5%
CN(C)c1ccc(/C=N/NC(=O)c2ccc(Cn3cc(Br)cn3)o2)cc1 | -6.78%
C[C@H]1CCCCO[C@H](CN(C)C(=O)Nc2ccccc2)[C@@H](C)CN([C@@H](C)CO)C(=O)c2cc(NC(=O)Nc3ccc4c(c3)OCO4)ccc2O1 | -0.0505%
O=C(N[C@@H]1CC[C@@H](CCNS(=O)(=O)Cc2ccccc2)O[C@@H]1CO)c1ccccc1F | -15%
COCCOCCn1cnc2ccccc21 | 14.6%

Structure (SMILES) | rescue of ATP level
C[C@H](CO)N1C[C@H](C)[C@H](CN(C)C(=O)C2CCOCC2)Oc2ncc(-c3ccccc3)cc2C1=O | -10.6%
CCN(CC)Cc1csc2ccc(Br)cc12 | 100% (active)
O=C(CN1CCN(c2nc(-c3ccccc3)cs2)CC1)NCc1ccc2c(c1)OCO2 | 124% (active)
Cc1ccc(-c2nc(CS(=O)(=O)CC(=O)NCc3ccc4c(c3)OCO4)c(C)o2)cc1 | 28.8%
O=C(/C=C/c1ccco1)Nc1ccc(Oc2ccccc2)cc1 | -25.3%
Cn1c(N)c(C(=O)COC(=O)c2ccc3ccccc3c2)c(=O)n(C)c1=O | -2.95%
COc1ccc(OC)c(CNC(=O)C2CCCN(c3nc4ccccc4o3)C2)c1 (stereo not drawn) | 102% (active)
CCOc1ccc(CCNC(=O)Nc2ccccc2)cc1OCC | 1.69%
COc1ccccc1CNC(=O)COC(=O)c1sc(C)nc1C | -4.29%
Cc1ccc2nc(SCC(=O)NC3CCCC3)[nH]c2c1 | -36.1%
Cc1cc(C)c2c(-n3cccc3)c(C(=O)NNS(=O)(=O)c3ccc(F)cc3)sc2n1 | 7.07%
CC(=O)c1c(C)n(-c2ccc(N(C)C)cc2)c2ccc(OCC(N)=O)cc12 | 83.1% (active)
CC=Cc1ccc2n(c1=O)C[C@H]1[C@H](CO)[C@@H](C(=O)NC3CCCC3)N(Cc3cccnc3)[C@@H]21 (mixture of isomers) | -41.8%
CNC[C@H]1Oc2cc(C#CCOC)ccc2S(=O)(=O)N([C@@H](C)CO)C[C@H]1C | -7.75%
CCCN1[C@@H]2c3ccc(-c4ccccc4OC)c(=O)n3C[C@H]1[C@H](CO)[C@H]2C(=O)NCc1ccccn1 | -9.62%
CC(C)(C)OC(=O)Nc1ccc([C@@H](NC(=O)OC(C)(C)C)C(=O)OC(C)(C)C)cc1 | 83.1% (active)
O=C(CSc1nc(-c2ccco2)cc(C(F)(F)F)n1)N1CCc2ccccc2C1 | 2.99%
COc1ccc(NC(=O)N(C)C[C@H]2Oc3ccc(N(C)C)cc3C(=O)N([C@H](C)CO)C[C@H]2C)cc1 | 34.1%
CCN(CC)Cc1cc(C(C)=O)ccc1O | 16.6%
CC(C)NC(=O)N(C)C[C@H]1Oc2ccc(N(C)C)cc2C(=O)N([C@@H](C)CO)C[C@H]1C | 70.4% (active)

From PubChem BioAssay AID602340 (Broad Institute, 2012)
